Results on 39 compounds are retold here after PubChem BioAssay (NCI).

This is part of a sample that, as a whole, favours compounds with a hit. Of some 83,000 tested, about 20% had one in any assay.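 Cells were grown in 96-well plates and exposed to the test compound at a single concentration for 48 hours; results are reported as percent growth, with values below 10 considered active.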 Values without a mark were called inactive. Calls of active or inactive are those of the source.

The first assay relates to OVCAR-5 ovarian. The experiment in a line: NCI-60 one-dose screen, 48 h (100 = growth as untreated, 0 = no growth, -100 = all killed). The conditions noted are these: 10 µM unless noted.
On to `COc1ccc(-c2nc(N3CCN(C(=O)C4CCCCC4)CC3)c3c4c(sc3n2)CCCC4)cc1`, for which the growth was 35.6%. Same read-out and setting: in the case of `O=c1oc2ccc(F)cc2c(=O)n1-c1ccc(Cl)cc1F` it was 17.6%. Take `COc1cc(C(=O)Nc2ccc(-c3nc4ccccc4[nH]3)cc2)cc(OC)c1OC`: the growth is 83.5%. For `O=c1oc2ccc(Cl)cc2c(=O)n1-c1ccc(I)cc1F`, the growth was 23.1%. On the same count and under the same terms, in the case of `CCC1=C[C@@H]2CN(C1)Cc1c([nH]c3ccccc13)[C@@](C(=O)OC)(c1cc3c(cc1OC)N(C)[C@H]1[C@@](O)(C(=O)OC)[C@H](OC(C)=O)[C@]4(CC)[C@@H]5C[C@@H]5CN5CC[C@]31[C@@H]54)C2` it was 44.6%. The same measure, in the same setting: under `O=c1oc2ccc(F)cc2c(=O)n1-c1ccc(I)cc1F` stands 22.2%. In the case of `COc1ccc(C2C3=C(COC3=O)N(CCO)c3cc4c(cc32)CCC4)cc1OC` (stereo not drawn), the growth is 57.3%. In the case of `O=c1oc2ccc(I)cc2c(=O)n1-c1ccc(Cl)cc1F`, the growth is 21.5%. `O=C1OC(c2ccccc2)(c2ccccc2)c2ccsc21`: the growth was 95.7%. Same read-out and setting: under `O=c1oc2ccc(-c3ccc(F)cc3F)cc2c(=O)n1-c1cccc(C(F)(F)F)c1` stands 12.1%; under `Cn1nc(C(C)(C)C)cc1NC(=O)Cc1ccc(/C=C2\C(=O)Nc3ccccc32)cc1`, 107%; under `Cc1ccc(Nc2nc(N)c3ccccc3n2)cc1Cl`, 75.5%. For the compound `O=C(c1ccccc1)N(CCc1ccc(Cl)cc1)C(=S)N(C(=O)c1ccccc1)c1ccccc1`, the growth is 106%. On to `O=C(COc1cc(O)c2c(=O)cc(-c3ccccc3)oc2c1)Nc1ccccc1`, for which the growth is 98.1%. On the same count and under the same terms, under `O=C1c2cc(I)ccc2Oc2cc([N+](=O)[O-])ccc2N1c1ccc(Cl)cc1F` stands 90.5%; under `Nc1ccc(-c2nn3c(CCC(=O)c4nc5ncccc5[nH]4)nnc3s2)c(O)c1`, 95%; under `COc1c(B(O)O)cccc1-c1nc2ccc3[nH]ncc3c2c2c1C1CCC2C1` (stereo not drawn), 113%.

In the case of `Oc1c(CN2CCN(c3ccccc3F)CC2)cc(Br)c2cccnc12`, the growth is -19.3% (active). On the same count and under the same terms, under `O=C(Nc1ccc(F)cc1F)c1cc(Br)ccc1O` stands -7.85% (active).

Take `O=C(Nc1ccc(N2CCNCC2)cn1)c1[nH]ncc1Nc1ncnc2sccc12`: the growth is 67%. With `O=C1c2ccc3c4c(ccc(c24)C(=O)N1CCCCO)C(=O)N(CCCCO)C3=O`, the growth is 106%.

For `CC[C@]1(O)C[C@@H]2CN(CCc3c([nH]c4ccccc34)[C@@](C(=O)OC)(c3cc4c(cc3OC)N(C)[C@H]3[C@@](O)(C(=O)OC)[C@H](OC(=O)CCCBr)[C@]5(CC)C=CCN6CC[C@]43[C@@H]65)C2)C1`, the growth was 24.9%. Turning to `Nc1ncnc(N)c1NC(=O)c1ccc(OCc2ccccc2)cc1`, the growth was 106%. On to `O=c1oc2ccc(Cl)cc2c(=O)n1-c1ccc(F)cc1F`, for which the growth was 16.6%.

In another assay the test system is OVCAR-4 ovarian. The assay is described as above. The conditions noted are these: 10 µM unless noted.
Consider `Nc1nc(N)c2c(n1)NC1(C=C(O)c3ccccc31)C1=C(N2)c2ccccc2C1=O` (stereo not drawn), for which the growth was 98.1%. Regarding `COc1ccc(CCN2C(=O)/C(=C/c3ccc(C4Oc5ccccc5C5CC(c6cccc(OC)c6)=NN54)cc3)SC2=S)cc1` (stereo not drawn), the growth is 98.9%. Take `O=C(Nc1ccc(N2CCNCC2)cc1)c1[nH]ncc1Nc1cc(Oc2ccccc2)ncn1`: the growth is 43.3%. On the same count and under the same terms, under `O=C(CCc1nnc2sc(Cc3ccccc3Cl)nn12)c1nc2ncccc2[nH]1` stands 92.5%; under `O=NN(Cc1cccnc1)C(=O)NC1CCCCC1`, 104%.

With `CN(C)/C=C1\SC(=Nc2ccc(Cl)cc2)NC1=O`, the growth was 108%. The same measure, in the same setting: in the case of `CCOC(=O)c1cc2c(n1Cc1ccccc1)-c1oncc1CCC2` it was 72.9%; in that of `O=C(c1ccccc1)N(C(=S)NCCc1ccc(Cl)cc1)c1ccccc1`, 96.9%. As for `COc1cccc(/C=C/C(=O)c2c(C)nc3ccccc3c2/C=C/c2ccccc2)c1OC`, the growth was 46.3%. `CCOC(=O)c1cc2c(n1Cc1cccc(OC)c1)-c1oncc1CCC2`: the growth was 54.3%. Same read-out and setting: in the case of `COc1ccc(OC)c(NC(=O)/C(C#N)=C/c2ccco2)c1` it was 77%; in that of `CCc1ccc(CNCC(O)c2ccccc2)cc1` (stereo not drawn), 55.3%.

As for `CC/C=C\C[C@H](O)C/C=C1/C(=O)C=C[C@@H]1C/C=C\CCCC(=O)OCCS(=O)(=O)c1ccccc1`, the growth was 84.3%.

For the compound `O=C1c2cc(Br)ccc2Oc2cc([N+](=O)[O-])ccc2N1c1ccc(I)cc1F`, the growth is 94.5%.

`COc1ccc(/C=C/C(=O)c2c(C)nc3ccccc3c2/C=C/c2ccccc2)cc1O`: the growth is 61.9%. The same measure, in the same setting: under `COc1ccc(-c2nc(N3CCN(C(=O)C4CCCCC4)CC3)c3c4c(sc3n2)CCCC4)cc1` stands -85.4% (active); under `O=c1oc2ccc(F)cc2c(=O)n1-c1ccc(Cl)cc1F`, 13.3%. Still for that read-out and setting: under `COc1cc(C(=O)Nc2ccc(-c3nc4ccccc4[nH]3)cc2)cc(OC)c1OC` stands 61.6%; under `O=c1oc2ccc(Cl)cc2c(=O)n1-c1ccc(I)cc1F`, 16.1%.

In the case of `CCC1=C[C@@H]2CN(C1)Cc1c([nH]c3ccccc13)[C@@](C(=O)OC)(c1cc3c(cc1OC)N(C)[C@H]1[C@@](O)(C(=O)OC)[C@H](OC(C)=O)[C@]4(CC)[C@@H]5C[C@@H]5CN5CC[C@]31[C@@H]54)C2`, the growth was 14.6%. The same measure, in the same setting: under `O=c1oc2ccc(F)cc2c(=O)n1-c1ccc(I)cc1F` stands 12.4%. Same read-out and setting: under `COc1ccc(C2C3=C(COC3=O)N(CCO)c3cc4c(cc32)CCC4)cc1OC` (stereo not drawn) stands 28.3%; under `O=c1oc2ccc(I)cc2c(=O)n1-c1ccc(Cl)cc1F`, 15.8%; under `O=C1OC(c2ccccc2)(c2ccccc2)c2ccsc21`, 107%. Regarding `O=c1oc2ccc(-c3ccc(F)cc3F)cc2c(=O)n1-c1cccc(C(F)(F)F)c1`, the growth is 19.2%.

With `Cn1nc(C(C)(C)C)cc1NC(=O)Cc1ccc(/C=C2\C(=O)Nc3ccccc32)cc1`, the growth is 47.6%. On the same count and under the same terms, in the case of `Cc1ccc(Nc2nc(N)c3ccccc3n2)cc1Cl` it was 55.7%; in that of `O=C(c1ccccc1)N(CCc1ccc(Cl)cc1)C(=S)N(C(=O)c1ccccc1)c1ccccc1`, 96.6%. Same read-out and setting: in the case of `O=C(COc1cc(O)c2c(=O)cc(-c3ccccc3)oc2c1)Nc1ccccc1` it was 78.9%; in that of `O=C1c2cc(I)ccc2Oc2cc([N+](=O)[O-])ccc2N1c1ccc(Cl)cc1F`, 79.4%. The same measure, in the same setting: in the case of `Nc1ccc(-c2nn3c(CCC(=O)c4nc5ncccc5[nH]4)nnc3s2)c(O)c1` it was 98%; in that of `COc1c(B(O)O)cccc1-c1nc2ccc3[nH]ncc3c2c2c1C1CCC2C1` (stereo not drawn), 115%. As to `Oc1c(CN2CCN(c3ccccc3F)CC2)cc(Br)c2cccnc12`, the growth is -81% (active). Same read-out and setting: in the case of `O=C(Nc1ccc(F)cc1F)c1cc(Br)ccc1O` it was -0.761% (active). The same measure, in the same setting: under `O=C(Nc1ccc(N2CCNCC2)cn1)c1[nH]ncc1Nc1ncnc2sccc12` stands 21.3%; under `O=C1c2ccc3c4c(ccc(c24)C(=O)N1CCCCO)C(=O)N(CCCCO)C3=O`, 42.4%; under `CC[C@]1(O)C[C@@H]2CN(CCc3c([nH]c4ccccc34)[C@@](C(=O)OC)(c3cc4c(cc3OC)N(C)[C@H]3[C@@](O)(C(=O)OC)[C@H](OC(=O)CCCBr)[C@]5(CC)C=CCN6CC[C@]43[C@@H]65)C2)C1`, 35.3%. Same read-out and setting: in the case of `Nc1ncnc(N)c1NC(=O)c1ccc(OCc2ccccc2)cc1` it was 107%; in that of `O=c1oc2ccc(Cl)cc2c(=O)n1-c1ccc(F)cc1F`, 18.5%.
